Gal4-VP16 FLuc = VP16 counterscreen qHTS for inhibitors of ROR gamma transcriptional activity. Drosophila S2 Gal4-VP16 UAS-luciferase, luminescence, 20 h. Potency, µM (doses to about 53.6 µM), for inactives: top-dose activity, negative = inhibition, most hits filed as inhibitors. actives 3.5% (n = 310,000). AID 2546, 2010;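 also: Gal4-VP16 expression switched on by copper sulfate through the metallothionein promoter; nearly all actives have a fitted effect of over 50% in size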
DT40 TDP1 no CPT = qHTS for Inhibitors of human tyrosyl-DNA phosphodiesterase 1 (TDP1): qHTS in cells in absence of CPT | DT40 Tdp1-/- hTDP1 cells, no CPT, ATP luminescence, 48 h | Potency, µM (highest dose often 46.2 µM), for inactives: at the top dose activity change, negative = growth inhibition, usual class: inhibitors | actives 15% (n = 420,000) | AID 686978, 2013; also: nearly all actives have a fitted effect of over 55% in size
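Growth kinetics read by CellTiter-Glo luminescence after ≥48 hr at 37 °C. Cells: DT40 Tdp1-/- stably carrying human TDP1, 400 per well, compound exposure in the absence of CPT (DMSO vehicle).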
RORgamma inh = qHTS for inhibitors of ROR gamma transcriptional activity. Nuclear receptor ROR-gamma (Mus musculus), P51450. actives 5.4% (n = 310,000). Drosophila S2 Gal4-RORgamma UAS-luciferase reporter, 20 h. Potency, µM (series often up to 53.6 µM), inactives show at the highest dose activity change, negative = inhibition, actives largely listed as inhibitors; also: nearly all actives have a fitted effect of over 60% in size
Target sequence (P51450 whole entry, looked up, the tested form may be a part): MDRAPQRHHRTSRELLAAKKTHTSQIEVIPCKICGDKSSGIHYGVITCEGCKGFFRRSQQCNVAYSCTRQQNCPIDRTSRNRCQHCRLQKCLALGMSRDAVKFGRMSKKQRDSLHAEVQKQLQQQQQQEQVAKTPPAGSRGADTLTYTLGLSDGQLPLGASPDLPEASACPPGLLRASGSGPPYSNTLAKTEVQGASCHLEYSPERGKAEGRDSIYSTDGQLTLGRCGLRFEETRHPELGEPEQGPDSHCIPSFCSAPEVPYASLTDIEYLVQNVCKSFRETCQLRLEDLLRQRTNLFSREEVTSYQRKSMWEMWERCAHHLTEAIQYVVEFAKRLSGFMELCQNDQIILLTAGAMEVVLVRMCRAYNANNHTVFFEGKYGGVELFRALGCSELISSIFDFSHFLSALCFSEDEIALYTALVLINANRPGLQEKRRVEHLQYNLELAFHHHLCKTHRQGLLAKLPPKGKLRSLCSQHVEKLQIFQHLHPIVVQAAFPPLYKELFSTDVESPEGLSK
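Drosophila S2 cells stably expressing Gal4-DBD/mouse RORγ fusion under metallothionein promoter plus UAS-luciferase; compound 1 h, then 700 uM CuSO4 induction for 20 h at ambient temperature; inhibition read as reduced luminescence.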
TDP1 block = qHTS Assay for Inhibitors of Tyrosyl-DNA Phosphodiesterase (TDP1). Tyrosyl-DNA phosphodiesterase 1 (Homo sapiens), Q9NUW8. recombinant TDP1, AlphaScreen DNA substrate cleavage. Potency, µM (series often up to 130 µM), without a hit: top-dose activity change, negative = inhibition, actives largely listed as inhibitors. actives 0.28% (n = 350,000). AID 485290, 2010; also: nearly all actives have a fitted effect of over 40% in size
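Tdp1 1 nM final; 15 min RT w/ cpd; substrate 15 nM, 5 min; beads 10 ug/ml, 10 min; AlphaScreen read. Neg ctrl: no enzyme.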
TDP1 cell CPT = qHTS for Inhibitors of human tyrosyl-DNA phosphodiesterase 1 (TDP1): qHTS in cells in presence of CPT. Potency, µM (top dose mostly 46.2 µM), without a hit: top-dose activity change, negative = growth inhibition, usual class: inhibitors. chicken DT40 Tdp1-/-;hTDP1 cells + 20 nM CPT, ATP luminescence, 48 h. actives 12% (n = 420,000); also: nearly all actives have a fitted effect of over 55% in size
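Chicken DT40 Tdp1-/- cells complemented with human TDP1, 400 cells/well, exposed to compounds plus 20 nM camptothecin for at least 48 h at 37 C; viability read as ATP content by CellTiter-Glo luminescence.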
* = called active by the depositor; ? = inconclusive; nt = not tested or not shown; [ ] = another dose, or the depositor's remark. Most compounds without a hit are left out; they make up all but 19% or so of the library. Calls follow the shape of the dose curve; as a rule, active = well fitted curve in the direction sought with a large enough effect; inconclusive = small, poorly fitted or top-dose-only effect, or another doubt; inactive = no such curve, though single readings can be large; an effect the other way counts as inactive or inconclusive. % is scaled to controls: 0 for no effect and ±100 for the full control effect; potency is read from the fitted curve at half-maximal effect.

SMILES	Gal4-VP16 FLuc	DT40 TDP1 no CPT	RORgamma inh	TDP1 block	TDP1 cell CPT
Cc1cc(C)n(Cc2ccc(C(=O)N/N=C/c3ccc(-c4ccc([N+](=O)[O-])cc4)o3)o2)n1	6.31µM*	10.3µM*	8.91µM*	nt	?
S=c1[nH]nc(-c2ccccn2)n1/N=C/c1ccccc1	-3.2%	-8.2%	?	8.0%	0.8%
CCCN1CCc2nc(SCC(=O)Nc3ccc(C)c(Cl)c3)[nH]c(=O)c2C1	-2.5%	18.4µM*	-22.5%	11.4%	?
COC(=O)c1ccc(/C=N/Nc2nc(N3CCCCC3)nc(N3CCCCC3)n2)cc1	-5.0%[10 µM]	-43.8%	-8.2%	5.3%	-9.5%
Cc1ccc(-c2nc(N3CCN(C)CC3)c3ccccc3n2)cc1	0.8%	?	-1.3%	nt	?
Cc1ccc(NC(=S)NC2CCCC2)cc1C	3.55µM*	?	2.82µM*	-0.6%	?
CCCCN(CC)S(=O)(=O)c1ccc(C(=O)Nc2nnc(-c3ccccc3Cl)o2)cc1	0.794µM*	nt	?	9.5%	nt
Cc1ccc(S(=O)(=O)Nc2ccc(NS(=O)(=O)c3ccc(C)cc3)c3ncccc23)cc1	5.62µM*	nt	5.01µM*	21.5%	nt
N#Cc1ccc(-c2nc3c(Cl)cc(C(F)(F)F)cn3c2Cc2ccsc2)cc1	nt	-11.4%	nt	nt	-8.8%
O=C(NCc1ccco1)c1ccc2c(c1)N(Cc1ccccc1)C(=O)CS2=O (stereo not given)	-11.6%	-8.7%	-17.0%	0.0%	-27.2%
COc1ccc(-c2cc3nc(C)cc(N4CCN(C(=O)c5ccoc5)CC4)n3n2)cc1	nt	20.6µM*	nt	nt	18.4µM*
Cc1n[nH]c(C)c1S(=O)(=O)N(CC(=O)NC(C)c1ccccc1)c1ccc(C(C)C)cc1 (stereo not given)	nt	?	nt	0.0%	?
COC(=O)N/N=C/c1sc(N2CCCCC2)nc1-c1cccs1	0.794µM*	5.5%	10µM*	4.7%	0.8%
CC(=O)Nc1nc2ccccc2n1Cc1ccccc1	5.62µM*	?	2.24µM*	5.4%	?
COc1ccc(O)c(-c2nc(N)nc(N)n2)c1	nt	18.4µM*	nt	-0.2%	16.4µM*
CC(C)c1ccc(NC(=S)NN(c2ccccc2)c2ccccc2)cc1	5.01µM*	25.9µM*	3.16µM*	0.6%	13µM*
O=C(N[C@@H](Cc1ccccc1)C(=O)NC1CCCCC1)c1ccco1	-1.5%	-24.0%	36.4%	4.6%	-1.5%
COc1ccc(-n2c(C)c3c(C)nnc(C)c3c2C)cc1OC	nt	14.6µM*	nt	nt	16.4µM*
O=C(CCC(NC(=O)OCc1ccccc1)C(=O)O)OCc1ccccc1 (stereo not given)	-5.4%	1.5%	-9.5%	nt	1.1%
COc1ccc(CNS(=O)(=O)c2ccc(S(=O)(=O)NC3CC3)cc2)cc1	-1.4%	?	-20.7%	6.6%	-28.4%
CC(C)CC(=O)Nc1ccc(C(=O)NNC(=S)NC(=O)C2CCCCC2)cc1	0.4%	16.4µM*	2.9%	13.7%	14.6µM*
CC(NC(=O)C1CCCN1S(=O)(=O)c1cccc2cccnc12)c1ccccc1 (stereo not given)	1.6%	?	-12.2%	1.0%	?
COc1ccc(S(=O)(=O)N(C)c2c(C)n(C)n(-c3ccccc3)c2=O)cc1OC	-15.1%	-7.3%	14.4%	-7.1%	-5.0%
CCCCn1c(SCC(=O)N2c3ccccc3Sc3ccccc32)nc2c1c(=O)n(C)c(=O)n2C	4.1%	25.9µM*	?	-2.4%	?
CCc1ccccc1NC(=O)c1cc2c(Cl)nc3ccccc3c2s1	nt	?	nt	6.9%	?
SMILES	Gal4-VP16 FLuc	DT40 TDP1 no CPT	RORgamma inh	TDP1 block	TDP1 cell CPT
CCOc1ccc(CCNC(=O)CCNC(=O)c2ccc(Br)cc2)cc1OCC	2.4%	-2.4%	1.5%	1.1%	8.7%
O=C(COc1ccc(Cl)cc1)Nc1ccc(CN2CCOCC2)cc1	nt	?	nt	0.1%[56.1 µM]	-24.1%
CC(C)(C)[C@@H]1COC(=O)[C@@H](NC(=O)OCC2c3ccccc3-c3ccccc32)C/C=C\C[C@@H](CC(=O)NCCO)C(=O)N1	nt	11.6µM*	nt	?	18.4µM*
O=C1c2[nH]nc(-c3ccccc3O)c2C(c2cccc(Cl)c2)N1Cc1ccco1 (stereo not given)	?	18.4µM*	?	9.4%	?
C=CCn1cnnc1SCC(=O)N(C1CCCCC1)C1CCS(=O)(=O)C1 (stereo not given)	nt	-16.1%	nt	0.4%	-1.1%
COc1cc(NC(=O)c2ccccc2)c(OC)cc1Cl	4.6%	?	15.7%	7.7%	-27.8%
COc1ccccc1CNc1ccc(-c2nc(-c3ccco3)no2)cc1[N+](=O)[O-]	nt	?	nt	11.4%	?
CCCOc1ccc(CSC(=N)N)cc1C(=O)OC	-0.6%	?	10.7%	1.4%	?
CC(C)c1ccccc1NC(=O)Cn1c(/C=C/c2ccccc2)nc2ccccc21	-27.8%	?	-12.9%	nt	18.4µM*
O=c1c2oc3ccccc3c2[nH]c(=S)n1-c1ccc(F)cc1	?	-5.2%	3.98µM*	6.9%	1.8%
CN(C)c1ccc(S(=O)(=O)N2CCCCC2)cc1NC(=O)C1=NN(c2ccccc2)C(=O)CC1	-5.4%	?	21.0%	2.7%	?
Cc1c(C(=O)NN2CCCCC2)nn(-c2ccc(Cl)cc2Cl)c1-c1ccc(I)cc1	-0.6%	29.9µM*	-7.6%	7.3%	?
CCOc1ccc(NC(=O)CSc2nnc(-c3ccncc3)n2CC2CCCO2)cc1 (stereo not given)	-12.2%	-0.5%	0.0%	2.1%	2.5%
COc1ccc(C(N)=S)cc1	?	4.4%	12.6µM*	5.4%	-0.4%
Cc1cccc(NC(=S)N2CCC(NC(=O)C3CCCCC3)CC2)c1	-4.9%	-12.4%	-2.6%	2.2%	-2.5%
O=C(NCCCN1CCN(c2cccc(Cl)c2)CC1)Nc1ccccc1C(F)(F)F	nt	?	nt	-2.5%	14.6µM*
CCC(=O)Nc1ccc(N2CCN(C(=O)c3ccccc3C)CC2)cc1	18.3%	-15.3%	36.7%	1.1%	-20.5%
C/C(Cn1cnc([N+](=O)[O-])n1)=N\NC(=O)c1ccc(Br)cc1	-3.8%	-0.8%	?	-1.9%	-7.6%
CCC(C)NC(=O)C1=C(C)C(=O)OC12CCC(C)CC2 (stereo not given)	-9.3%	-5.2%	-20.9%	2.2%	-0.3%
CC(=O)c1ccc(-n2cc(-c3ccc(C(C)(C)C)cc3)[n+]3c2SCCC3)cc1	11.2µM*	0.164µM*	-22.4%	5.1%	0.206µM*
O=C(Nc1nc(-c2ccc(F)cc2)cs1)c1cnccn1	?	-28.3%	2.24µM*	2.7%	-26.1%

Screens as filed in PubChem BioAssay.
